The supplement of paper PMC3334620
Over roughly 33,000 sequences, “E-score (-0.5 to 0.5)” has its median near -0.054; the highest 2% begin near 0.35. Many of the other results were omitted from the sample, so the highest values are more common in it than they were.

biological target: T1, Stb5 (UniProt P38699); assay: PBM E-score (8-mer binding enrichment) (E-score (-0.5 to 0.5)); higher = stronger / more preferred TF binding; conditions: protein concentration: 200 nM; construct: GST-full length
T1 sequence: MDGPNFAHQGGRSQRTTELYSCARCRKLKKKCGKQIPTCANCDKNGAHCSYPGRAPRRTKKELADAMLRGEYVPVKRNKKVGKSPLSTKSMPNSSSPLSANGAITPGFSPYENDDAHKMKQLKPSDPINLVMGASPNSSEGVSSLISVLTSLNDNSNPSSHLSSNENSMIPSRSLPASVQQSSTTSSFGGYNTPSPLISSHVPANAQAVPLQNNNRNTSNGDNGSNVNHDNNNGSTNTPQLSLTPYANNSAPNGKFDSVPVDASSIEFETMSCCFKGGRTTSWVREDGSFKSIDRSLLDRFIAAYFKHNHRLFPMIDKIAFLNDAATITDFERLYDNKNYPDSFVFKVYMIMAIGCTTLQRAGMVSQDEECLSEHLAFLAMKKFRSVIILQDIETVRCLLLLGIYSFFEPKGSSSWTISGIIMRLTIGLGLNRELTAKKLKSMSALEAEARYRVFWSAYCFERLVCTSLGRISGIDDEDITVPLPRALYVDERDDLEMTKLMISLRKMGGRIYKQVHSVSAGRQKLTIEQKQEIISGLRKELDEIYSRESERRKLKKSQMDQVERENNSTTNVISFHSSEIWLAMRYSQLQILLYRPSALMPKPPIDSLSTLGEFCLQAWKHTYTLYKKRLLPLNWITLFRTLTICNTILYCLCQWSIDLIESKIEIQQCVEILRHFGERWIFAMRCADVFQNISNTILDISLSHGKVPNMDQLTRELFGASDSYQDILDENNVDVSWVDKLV
Protocol: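 Universal 'all 10-mer' protein binding microarrays (Agilent AMADID 015681) probed with GST-tagged S. cerevisiae TFs (full-length or DBD) made by in vitro transcription/translation (PURExpress), about 100-200 nM. Bound TF was detected with fluorescent anti-GST. Each ungapped 8-mer (which stands for itself and its reverse complement) is scored by the PBM enrichment score (E-score), a modified Wilcoxon-Mann-Whitney statistic from -0.5 to +0.5, computed with the Universal PBM Analysis Suite. Scale: above 0.35 generally sequence-specific binding.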

Sequence | PBM E-score
CCTGGTCG | 0.0613
ACCGGCGT | 0.365
CTAAGTCC | 0.245
GAGTCTGA | -0.308
AACCCCGA | 0.473
ACCCCAAA | -0.179
CTAAACCC | 0.233
ATGCCCGC | 0.366
AGCCGTTA | 0.0306
CAGCCCGG | 0.246
TCAAGTCA | -0.175
CACTCCGA | 0.242
CACTCCGG | 0.219
AGCTACAC | -0.174
GCACCGAA | 0.358
TAATACTA | -0.0352
ACACCGGG | 0.417
GGCACCGA | 0.351
AGGACCGC | 0.397
GGGTCCGA | 0.332
GCCGACGA | 0.308
AAGAACCG | 0.262
AGTCGTAG | -0.232
GCGGCACC | 0.353
AAGACTAG | -0.389

Sequence | PBM E-score
AGAGGCGG | 0.253
ACCTCCAG | -0.188
AGACCCAG | -0.291
AGGCTCCG | 0.246
AAGGTGCT | -0.0966
GCGACTCA | -0.156
AGGCCCCA | -0.255
GTGCACCA | -0.17
AATGTCCA | -0.0901
CCAAGCAA | -0.148
AGTTCCGG | 0.333
AGATAACA | -0.0529
ACCCTTTG | 0.0498
CCCGCTAA | 0.261
TAGATTGA | 0.0223
AAGTCCGA | 0.459
CGCTCCGA | 0.231
ACGGACAT | 0.41
AGTCCCGC | 0.358
ATCGATAA | -0.139
CGTCGGAA | 0.24
AGCCCAAA | 0.106
ATGTCCGG | 0.415
GCCGCCCC | 0.388
AGTGATAC | -0.128

Sequence | PBM E-score
TAACTCTA | -0.0643
GGTGTTTA | 0.425
AACCCCCT | -0.247
AGTACCGA | 0.439
CGCTGATC | 0.0743
GACCGCCC | 0.322
ACGGTGCC | 0.372
AACCCGGG | 0.262
AAGATCGG | 0.352
GGGACCTA | 0.138
ATCGGAGA | 0.33
CACCACAA | -0.0283
GACGGCGC | 0.199
CGTGAGGC | -0.133
CCCGCCCA | 0.258
CATCGCCG | 0.264
AGTCGGCG | 0.239
GGGTTCTA | 0.162
GAGCCGAC | 0.201
GATTCTCC | 0.112
CGGCATCA | 0.387
CCGCTCGC | 0.373
CTCTGCCA | -0.235
CTCACCGC | 0.164
CCCATATA | 0.0651

Sequence | PBM E-score
ACCGACAC | 0.361
CGCACTTC | 0.0228
GGGACCCA | -0.0663
GAAGCCAC | 0.0166
CCGCTCCC | 0.247
ACAGTTAC | -0.0633
ACCGGACC | 0.354
GCGCCGAC | 0.28
GCTCCGCC | 0.347
AATACCAT | -0.0252
CTTCCCGC | 0.129
CATTGGCC | -0.214
CAGCCCCG | 0.267
ACCGCGGG | 0.317
ACAGTACG | -0.197
CTAACACA | -0.0526
ACAAAGCA | -0.0624
CGTCCGGA | 0.153
TAGCTGCA | -0.191
GACGCCGA | 0.342
AGACGCCA | -0.181
TAGCCGGA | 0.279
CACCGCCG | 0.405
CCCGTCGG | 0.435
GCCGGTGA | 0.316

Sequence | PBM E-score
AGGAGCTA | -0.0145
GCCCGACA | 0.334
AAAAAGAA | 0.175
CGGCGGCA | 0.411
ACCGCTAA | 0.263
CCCCGCCA | 0.406
AGGAGGGG | -0.302
CTTCCCCA | -0.184
AGCACCTA | -0.104
AGGGCCCT | -0.173
ACTCCGTA | 0.35
GCTTGAAA | -0.11
CCCCGACC | 0.355
ATTGTCCG | 0.372
GACTCCGC | 0.333
AACGGGTG | 0.155
ACGGGGTG | 0.286
AACACCAT | 0.0943
ACTCGGGG | 0.185
CTCTTGTC | -0.198
GACCCGAC | 0.295
GAGACCGC | 0.311
CGGCCCGC | 0.188
GTGAAGCA | -0.165
CTTACCCC | 0.222

Sequence | PBM E-score
CCGAGGAG | 0.0924
GCGGTGAA | 0.345
GGGTACTA | -0.0611
CGTTGTAA | -0.00989
GCACCACA | -0.0487
CTCCGAGC | 0.102
AAGGCTCT | -0.214
ATCTCATA | -0.186
CGGTGACA | 0.42
AGGGCAGG | -0.205
ATTCTTGG | -0.0109
CAAAGTAG | -0.164
CCAACCTC | -0.111
ATTATCCG | 0.359
GAACTCAC | -0.221
CGCAAGGA | -0.0543
GAAGCCGC | 0.202
AACGCCAC | -0.0588
CGTCCGAC | 0.281
TCGAATCA | -0.163
AAATACTG | -0.0876
CCCGGACC | 0.185
GATGCCGC | 0.349
GATATCCA | -0.16
CATATCCG | 0.15

Sequence | PBM E-score
ATCGGCGC | 0.291
AACCGTCC | -0.0366
AGTCTGTG | -0.27
CAGCCCGC | 0.141
AAAACACC | 0.353
CTCATGCC | -0.103
GAACCTTC | -0.201
ACGGCGTG | 0.208
GGTACTTA | 0.233
CTCCATAC | -0.0338
ATGATCGG | 0.297
CGTCGGTC | 0.325
GCCTAGTA | -0.0419
GTTTCTTA | 0.00445
AACCGGGC | 0.239
CACATCCG | 0.0898
ACCCATCG | 0.1
ACGGCAAG | -0.121
CGCGTTCC | 0.0249
GACACCGC | 0.454
ACGGGAAT | 0.371
CAAGACCG | 0.312
